NPC1 promoter act = NPC1 promoter activation. Huh7 NPC1 promoter luciferase reporter, 24 h. Potency, µM (top dose mostly 9.22 µM), for the others: at the top dose activation, most hits filed as activators. 320,000 compounds, 2.4% hits. AID 485313; further: % of control where 0% means no effect; nearly all actives have a fitted effect of over 60% in size
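Stable NPC1-promoter luciferase Huh7 line; cpd (DMSO) 24 h, 37 °C, 5% CO2; Amplite luciferase reagent 10 min RT; luminescence readout. qHTS format.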
FLuc counter = firefly luciferase modulation, counter-screen for miR-21 project. P08659. purified FLuc, Km substrates, luminescence inhibition. Potency, µM (highest dose often 57.5 µM), for inactives: at the top dose activity change, negative = inhibition, most hits filed as inhibitors. 360,000 compounds, 6.9% hits. AID 588342;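 further: plate controls were vehicle for no effect and reference inhibitor for full effect; nearly all actives have a fitted effect of over 55% in size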
Target sequence (P08659 whole entry, looked up): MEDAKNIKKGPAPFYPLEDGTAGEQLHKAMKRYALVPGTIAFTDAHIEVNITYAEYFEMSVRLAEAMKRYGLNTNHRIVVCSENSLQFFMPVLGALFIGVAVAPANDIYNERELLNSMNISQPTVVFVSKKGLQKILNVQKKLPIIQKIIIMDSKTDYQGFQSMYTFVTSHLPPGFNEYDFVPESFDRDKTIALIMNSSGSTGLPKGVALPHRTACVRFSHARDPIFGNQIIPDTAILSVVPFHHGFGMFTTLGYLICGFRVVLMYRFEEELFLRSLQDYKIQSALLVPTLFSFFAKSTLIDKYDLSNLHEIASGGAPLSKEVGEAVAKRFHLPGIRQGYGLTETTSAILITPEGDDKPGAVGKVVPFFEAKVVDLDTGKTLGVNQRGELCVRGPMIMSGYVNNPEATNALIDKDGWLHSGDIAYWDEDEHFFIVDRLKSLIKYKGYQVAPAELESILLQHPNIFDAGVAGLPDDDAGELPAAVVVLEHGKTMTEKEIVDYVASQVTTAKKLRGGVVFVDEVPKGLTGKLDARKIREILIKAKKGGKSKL
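Biochemical qHTS of compounds, final roughly 60 µM downward over six points, against 10 nM purified firefly luciferase using Km concentrations of substrates (10 uM D-luciferin, 10 uM ATP) in Tris acetate pH 7.5 buffer; luminescence output.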
ELG1 genotox = induces genotoxicity in HEK293T cells with luciferase-tagged ELG1; HEK293T ELG1-luciferase reporter, luminescence, 16 h; Potency, µM (doses to about 46 µM), for the others: at the top dose activity change, positive = activation, actives largely listed as activators; 330,000 compounds, 1.3% hits; AID 504466; further: % of control where 0% means no effect; nearly all actives have a fitted effect of over 60% in size
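16 hr compound incubation (37 °C, 5% CO2) of HEK293T cells carrying luciferase-tagged ELG1; luciferase then measured by ONE-Glo luminescence after 30 min at RT.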
ELG1 repair inh = inhibitors of ELG1-dependent DNA repair in HEK293T cells. HEK293T ELG1-luciferase reporter, luminescence, 16 h; DNA damage induced by 5-fluorouridine. Potency, µM (titrated, usually from 46.1 µM), for inactives: at the top dose activity change, negative = inhibition, most hits filed as inhibitors. 330,000 compounds, 2.3% hits; further: on the % scale 0 is the no-effect control and ±100 the full control effect; nearly all actives have a fitted effect of over 55% in size
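5-Fluorouridine DNA damage + compound/DMSO, 2,000 cells/well, 16 h, 37 °C/5% CO2. ONE-Glo, 30 min RT, luminescence. Readout = decrease in reporter signal.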
Rab9 prom act = activators of Rab9 promoter; AID 485297; Potency, µM (doses to about 9.22 µM), for the others: at the top dose activation, negative = inhibition, actives largely listed as activators; 320,000 compounds, 2.8% hits; Huh7 Rab9 promoter-luciferase reporter, luminescence, 24 h; further: % of control where 0% means no effect; nearly all actives have a fitted effect of over 60% in size
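Cell-based reporter: Huh7 stable for Rab9 promoter-driven luciferase, plated in reduced-serum medium with 10% FBS at 1500 cells/well, compound-treated 24 h at 37 °C, luminescence read after 10 min reagent.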
SMN2 splice enh = enhancers of SMN2 splice variant expression | HEK293 SMN2-luciferase splicing reporter, luminescence, 30-36 h | Potency, µM (top dose mostly 46.1 µM), without a hit: at the top dose activity change, positive = activation, actives largely listed as activators | 210,000 compounds, 2.8% hits | AID 1458; further: % of control where 0% means no effect; nearly all actives have a fitted effect of over 55% in size
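HEK293 cells carry an SMN2 […]–luciferase reporter in which exon 7 inclusion puts luciferase in frame. Cells were plated 10-12 h before compound addition, then incubated 30-36 h at 37C. ONE-Glo luminescence was read; sodium butyrate at 4.5 mM final served as control.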
An asterisk follows results filed as active; ? = inconclusive; . = no result shown; [ ] = remark or other dose. Only some compounds are listed: those with a hit (about 9.4% of all), similar ones and a draw of the others. The call rests on the fitted dose curve; in most records, active means well fitted curve in the direction sought with a large enough effect; inconclusive means small, poorly fitted or top-dose-only effect, or another doubt; inactive means no such curve, though single readings can be large; an effect the other way counts as inactive or inconclusive. Potency means the concentration at half of the fitted maximal effect.

SMILES | NPC1 promoter act | FLuc counter | ELG1 genotox | ELG1 repair inh | Rab9 prom act | SMN2 splice enh
COc1cccc(N2CCN(C(=O)c3ccc(CS(=O)Cc4ccccc4Cl)o3)CC2)c1 (stereo not given) | -3.0% | -3.6% | -14.0% | ? | -7.7% | .
NC(=O)c1ccc(-c2ccc(Br)cc2)o1 | 6.9% | 19µM* | ? | ? | 7.8% | 3.4%
CC1=C(c2ccc(C)c(C)c2)S(=O)(=O)N=C1N1CCN(c2cccc(C(F)(F)F)c2)CC1 | . | 0.2% | . | . | . | .
Cc1cccc(-n2c(C)cc(C=C(C#N)C#N)c2C)c1 | -1.1% | 1.2% | 2.6% | 19.8% | -0.7% | -15.2%
COc1ccc(/C=C/c2nc3ccccc3n2C)cc1 | ? | 0.135µM* | ? | ? | ? | 0.316µM*
Cc1cccc(C(=O)O)c1C[C@H]1NCC[C@H]2c3ccccc3N[C@@H]12 | . | . | . | . | . | -1.6%[9.22 µM]
COc1cc(OC)c(NC(=O)COc2ccccc2-c2nnc(-c3ccccc3)o2)cc1Cl | . | 0.4% | . | . | . | .
CC(C)(C)NC(=O)CSc1nsc(SCC(=O)NC(C)(C)C)c1C#N | 1.4% | 2.3% | -10.2% | 9.2µM* | 0.1% | -27.7%
O=c1[nH]c(=O)n(C2CCCCC2)c(O)c1C1=Nc2ccccc2SC(c2ccccc2)C1 (stereo not given) | . | -8.5% | . | . | . | .
COc1cccc(C(=O)NC(=O)Nc2ccc(-n3nc(C(F)(F)F)cc3C(F)(F)F)cc2)c1 | . | -5.7% | . | . | . | -4.9%
Cc1cc(/C=c2/sc3nc4ccccc4n3c2=O)c(C)n1-c1ccccn1 | -32.5% | 0.135µM* | -2.8% | ? | -28.0% | -84.4%
Cc1ccc(C(=O)c2cn(CC(=O)Nc3ccc4c(c3)OCCO4)c3nc(C)ccc3c2=O)cc1 | . | 3.9% | . | . | . | .
CCN(CC)C(=O)CSc1nc2cc3c(cc2c(=O)n1Cc1ccc(C(=O)NCCc2ccc(OC)c(OC)c2)cc1)OCO3 | . | 3.0% | . | . | . | .
CC12CN3CC(c4ccccc4)(CN(C1)C3c1ccc(Cl)cc1)C2=O (stereo not given) | . | 4.2% | . | . | . | 5.3%
COC(=O)Cc1ccc(NC(=S)Nc2ccccn2)cc1 | 14.4% | 21.3µM* | 3.3% | ? | ? | .
O=C(Nc1nc2ccccc2[nH]1)c1ccccc1O | 1.78µM* | 2.69µM* | ? | ? | 0.891µM* | .
COc1ccc(CSc2nc3ccncc3n2Cc2nc(-c3ccc(OC)c(OC)c3)oc2C)cc1 | . | 4.78µM* | . | . | . | ?
CCOc1ccc(CC(=O)NCCc2sc3nc(-c4ccc(OC)cc4)nn3c2C)cc1 | . | -0.4% | . | . | . | .
Nc1nccc(/C=C/c2ccc(Cl)cc2)n1 | 1.78µM* | 6.01µM* | ? | ? | 2.24µM* | .
CC(=O)c1ccc(NC(=O)Nc2ccc([N+](=O)[O-])cc2)cc1 | ? | -16.3% | ? | ? | 27.0% | 12.6µM*
N/C(=N\N=C\c1cccc(O)c1)c1nonc1N | ? | 1.9µM* | ? | ? | ? | 18.5%
COc1ccc(CCNC(=S)Nc2ccccc2)cc1 | 2.6% | -5.1% | -1.4% | ? | -4.7% | .
CCC(C)Sc1nc2c(c(=O)[nH]c(=O)n2C)n1CC(O)COc1ccccc1C (stereo not given) | -1.2% | -0.8% | -4.6% | 16.4µM* | -8.9% | 11.1%
COc1ccc2oc(=N)c(C(=O)Nc3cccc(C)c3C)cc2c1 | 2.24µM* | 0.757µM* | ? | ? | 4.47µM* | .
COC(=O)Cc1ccc(NC(=S)NCCC(C)C)cc1 | -2.8% | 16.9µM* | -1.6% | 1.2% | 2.9% | 9.7%
SMILES | NPC1 promoter act | FLuc counter | ELG1 genotox | ELG1 repair inh | Rab9 prom act | SMN2 splice enh
CCOC(=O)c1sc(NC(=O)C(C)(C)C)cc1C | 2.82µM* | 12µM* | 18.4µM* | ? | 3.16µM* | 10µM*
COc1ccc(Nc2nnc(-c3ccc(O)cc3)c3ccccc23)cc1 | -10.3% | 23.9µM* | ? | ? | -3.9% | 17.0%
CCOC(=O)c1c(C)[nH]c(C(=O)COC(=O)CCSc2ccccc2)c1C | 9.4% | 16.9µM* | ? | ? | 2.5% | 23.2%
CN1CCN(CC(=O)N2N=C(c3cccs3)CC2c2ccco2)CC1 (stereo not given) | 0.4% | 1.4% | 1.4% | -10.9% | -2.8% | ?
Cc1ccc(-c2cc(C(=O)Nc3cc(C)ccc3O)no2)cc1 | ? | ? | 9.2% | ? | ? | .
Cc1ccc(C(=O)c2coc3c2C(=O)C(=O)c2ccccc2-3)cc1 | 14.5% | ? | 14.1µM* | ? | 19.6% | -13.7%
Cn1c(C(=O)NCCc2ccccc2)cc2sc(Cl)cc21 | . | 1.2µM* | . | . | . | 2.82µM*
CN1C(=O)/C(=N\OC(=O)c2cccc3ccccc23)c2ccccc21 | 1.5% | 10.7µM* | 5.4% | ? | 9.0% | -10.5%
N=c1oc2cc(O)ccc2cc1C(=O)Nc1ccc(Br)cc1 | 1.78µM* | 2.69µM* | 17.0% | ? | 1.41µM* | .
CC1(C)CC(N2CCN(Cc3ccccc3)CC2)=CC(=[N+]2CCCCC2)C1 | -31.3% | 0.2% | -5.8% | 0.731µM* | -40.4% | .
Cc1cc(C(F)(F)F)c2c(N)c(C(=O)Nc3cc(C)on3)sc2n1 | ? | ? | ? | ? | 3.55µM* | -43.3%

Bioassay records: PubChem BioAssay, National Center for Advancing Translational Sciences (NCATS)
